Results: PubChem BioAssay (NCATS)
Entries with a potency or affinity are not part of this list. The source made the active and inactive calls. The rule behind the calls is not given here.
Note: 0% is about no effect.

Conditions: Ebola virus entry assay, green fluorescence channel
For C1CCC(C(CC2CCCCN2)C2CCCCC2)CC1 (centres undefined), the efficacy was -230% (inactive).
With CN(C)CCCOc1nn(Cc2ccccc2)c2ccccc12 the efficacy was 54.9% (inactive).
In the case of CCCCCCCCCCOCC(O)CN (centres undefined), the efficacy is reported as -191% (inactive).
With C[C@H]1O[C@@H](O[C@H]2CC[C@@]3(C)[C@H](CC[C@@H]4[C@@H]3C[C@@H](O)[C@]3(C)[C@@H](C5=CC(=O)OC5)CC[C@]43O)C2)C[C@H](O)[C@@H]1O[C@H]1C[C@H](O)[C@H](O[C@H]2C[C@H](O)[C@H](O[C@@H]3O[C@H](CO)[C@@H](O)[C@H](O)[C@H]3O)[C@@H](C)O2)[C@@H](C)O1 the efficacy was -58.9% (inactive).
For CN1CCC(=C2c3ccccc3CC(=O)c3sccc32)CC1, the efficacy was 93.4% (inactive).
In the case of CC(=O)NC(Cc1ccccc1)C(=O)O (centres undefined), the efficacy is reported as 29.9% (inactive).
With CCCCC[C@H](O)C=C[C@H]1[C@H](O)CC(=O)[C@H]1CC=CCCCC(=O)O the efficacy was 75.7% (inactive).
In the case of CCOC(=O)Cn1cccc1-c1nc(-c2ccc(OC)cc2)c(-c2ccc(OC)cc2)s1, the efficacy is reported as 34.5% (inactive).
In the case of Cc1ccc(N(CC2=NCCN2)c2cccc(O)c2)cc1, the efficacy is reported as 66% (inactive).
In the case of Nc1c2c(nc3c1CCC3)CCCC2, the efficacy is reported as 42.2% (inactive).
In the case of COc1cccc2c1C(=O)c1c(O)c3c(c(O)c1C2=O)C[C@@](O)(C(C)=O)C[C@@H]3O[C@H]1C[C@H](N)[C@H](O)[C@H](C)O1, the efficacy is reported as 54.5% (inactive).
With O=C(O)c1cn(-c2ccc(F)cc2)c2cc(N3CCNCC3)c(F)cc2c1=O the efficacy was 23.7% (inactive).
In the case of C[C@@H]1CN(CCCn2c3ccccc3c3ccccc32)C[C@H](C)N1, the efficacy is reported as -134% (inactive).
For OCc1cc(C(O)CNCCCCCCOCCCCc2ccccc2)ccc1O (centres undefined), the efficacy was 98.5% (inactive).
With COc1ccc(CCN2CCC(Nc3nc4ccccc4n3Cc3ccc(F)cc3)CC2)cc1 the efficacy was -220% (inactive).
For NC(=NCCCCCCN=C(N)/N=C(\N)Nc1ccc(Cl)cc1)/N=C(\N)Nc1ccc(Cl)cc1, the efficacy was -197% (inactive).
For O=C(c1ccc(F)cc1)C1CCN(CCn2c(=O)[nH]c3ccccc3c2=O)CC1, the efficacy was 78.1% (inactive).
With CCN(CC)CCOc1ccc(Cc2ccccc2)cc1 the efficacy was 70.7% (inactive).
In the case of CN(C)CC/C=C1\c2ccccc2Sc2ccc(Cl)cc21, the efficacy is reported as -98.3% (inactive).
With CCO[C@@H]1O[C@H](C(COCc2ccccc2)OCc2ccccc2)[C@H](OCc2ccccc2)[C@H]1O (some centres undefined) the efficacy was 70% (inactive).
For CN(C)C(=S)SC(=S)N(C)C, the efficacy was -50.4% (inactive).
For CN1CCN(C2Cc3ccccc3Sc3ccc(Cl)cc32)CC1 (centres undefined), the efficacy was 95.7% (inactive).
In the case of CC(=O)c1ccc2c(c1)N(CCCN(C)C)c1ccccc1S2, the efficacy is reported as 87% (inactive).
In the case of CCN1C(=O)c2ccccc2C1Nc1ccc(OCCN2CCCCC2)cc1 (centres undefined), the efficacy is reported as 33.9% (inactive).
For O=C(CCCN1CCN(c2ccc(F)cc2)CC1)NC1c2ccccc2CSc2ccccc21 (centres undefined), the efficacy was 64.4% (inactive).
In the case of CCN(CC)CCOc1ccc(C(O)(Cc2ccc(Cl)cc2)c2ccc(C)cc2)cc1 (centres undefined), the efficacy is reported as -145% (inactive).
In the case of OCCN1CCN(CCCN2c3ccccc3C=Cc3ccccc32)CC1, the efficacy is reported as 49.7% (inactive).
For CC1=C(C(=O)OC(C)C)C(c2cccc([N+](=O)[O-])c2)C(C(=O)OC2CN(C(c3ccccc3)c3ccccc3)C2)=C(N)N1 (centres undefined), the efficacy was -152% (inactive).
With O=C(NC1CCN(CCc2c[nH]c3ccccc23)CC1)c1ccccc1 the efficacy was 90.8% (inactive).
For O=C(CCCN1CC=C(n2c(=O)[nH]c3ccccc32)CC1)c1ccc(F)cc1, the efficacy was 51% (inactive).
For CC(CC1c2ccccc2CCc2ccccc21)CN(C)C (centres undefined), the efficacy was 28.4% (inactive).
For CCCC(=O)O[C@]1(C(=O)CC)CC[C@H]2[C@@H]3CCC4=CC(=O)CC[C@]4(C)[C@H]3[C@@H](O)C[C@@]21C, the efficacy was 46.1% (inactive).
For CCCCCCCCCCCCCCCC[N+](C)(C)Cc1ccccc1, the efficacy was -178% (inactive).
In the case of O=C1OC2(c3ccccc31)c1cc(I)c(O)c(I)c1Oc1c2cc(I)c(O)c1I, the efficacy is reported as 162% (inactive).
In the case of CN1C[C@H](C(=O)N[C@]2(C)O[C@@]3(O)[C@@H]4CCCN4C(=O)[C@H](Cc4ccccc4)N3C2=O)C[C@@H]2c3cccc4[nH]cc(c34)C[C@H]21, the efficacy is reported as 95.4% (inactive).
With CCN(CC)CCOc1ccccc1C(=O)CCc1ccccc1 the efficacy was 42.3% (inactive).
With CCC(CN)=C(c1ccccc1)c1ccccc1 the efficacy was 124% (inactive).
With CN(C)CCOC(c1ccccc1)c1ccc(Br)cc1 (centres undefined) the efficacy was 63.8% (inactive).
For COc1cccc(N(C)C(=S)Oc2ccc3c(c2)CCCC3)n1, the efficacy was 84.1% (inactive).
